Records with an inconclusive call do not appear. Where a call stands in place of a potency, no number is given. Active and inactive are the calls of the source. Calls follow the shape of the full dose curve.
Target: Atrial natriuretic peptide receptor 1 (Homo sapiens) (UniProt P16066)
Experiment: Natriuretic polypeptide receptor (hNpr1) antagonism - Pilot CMLD screen (AID 1347052);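 also: HEK293 cells with hNpr1 stimulated by hNppA peptide at 0.1 nM; cGMP level read as GloSensor luciferase luminescence after agonist stimulation; series mostly up to about 9.2 µM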

Chain of Atrial natriuretic peptide receptor 1 (Homo sapiens) (P16066 whole entry, looked up): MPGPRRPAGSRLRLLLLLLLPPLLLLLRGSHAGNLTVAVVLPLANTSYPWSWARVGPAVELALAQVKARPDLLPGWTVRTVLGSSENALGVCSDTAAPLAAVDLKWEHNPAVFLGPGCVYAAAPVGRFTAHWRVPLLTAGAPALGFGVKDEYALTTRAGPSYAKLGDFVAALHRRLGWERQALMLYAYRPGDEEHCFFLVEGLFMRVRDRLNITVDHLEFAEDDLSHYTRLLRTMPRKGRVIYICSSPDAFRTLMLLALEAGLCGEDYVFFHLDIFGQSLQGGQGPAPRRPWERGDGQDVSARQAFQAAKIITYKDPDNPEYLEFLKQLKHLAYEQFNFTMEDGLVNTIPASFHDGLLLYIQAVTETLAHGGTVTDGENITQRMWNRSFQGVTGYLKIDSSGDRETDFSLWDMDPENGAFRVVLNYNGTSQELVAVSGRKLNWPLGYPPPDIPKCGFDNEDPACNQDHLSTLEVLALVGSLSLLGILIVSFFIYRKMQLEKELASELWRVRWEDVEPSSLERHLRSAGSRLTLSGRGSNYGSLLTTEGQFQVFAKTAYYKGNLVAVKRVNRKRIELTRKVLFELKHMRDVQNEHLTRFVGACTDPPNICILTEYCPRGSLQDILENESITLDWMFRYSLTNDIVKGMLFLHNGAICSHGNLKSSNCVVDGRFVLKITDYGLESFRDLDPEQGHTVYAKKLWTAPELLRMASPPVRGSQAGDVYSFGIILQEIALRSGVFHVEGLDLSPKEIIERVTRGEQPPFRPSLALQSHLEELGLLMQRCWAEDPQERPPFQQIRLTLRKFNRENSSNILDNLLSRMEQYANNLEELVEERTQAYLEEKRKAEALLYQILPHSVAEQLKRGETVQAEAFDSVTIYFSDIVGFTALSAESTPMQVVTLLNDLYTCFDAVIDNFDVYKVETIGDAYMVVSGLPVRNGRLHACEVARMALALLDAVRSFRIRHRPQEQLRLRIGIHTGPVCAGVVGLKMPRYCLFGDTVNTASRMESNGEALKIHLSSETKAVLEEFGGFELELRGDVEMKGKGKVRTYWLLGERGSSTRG

Row | SMILES | Potency
1 | COc1cc2c(c(OC)c1OC)C(c1ccccc1)(c1ccccc1)CC2NC(=O)C(F)(F)F (configuration not stated) | inactive
2 | Cc1ccccc1Nc1oc(-c2ccccc2)nc1-c1cccc2ccccc12 | inactive
